Measurements from PubChem BioAssay (NCI).
“And” between values parts separate entries of the source, which are not always exact repeats. Equal values may be shown once. This is part of a sample that, as a whole, favours compounds with a hit. Of some 79,000 tested, about 15% had one in any assay. Where a structure was tested more than once in an assay, its records may differ in their call. The source made the active and inactive calls. Cut-off read from the data, not from the text of the source: active = growth inhibition above about 70%; inactive = the rest.

Legend:
[1] = NCI Yeast Anticancer Drug Screen. Data for the rad50 strain (AID 155);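 note: 0% = growth of vehicle-only cultures of the same strain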; details: S. cerevisiae rad50 strain growth inhibition; at 50.0 µM; stronger effect = higher value
Outline: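 Inhibition values express reduced yeast growth in compound-treated cultures relative to vehicle-treated controls.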

[2] = NCI Yeast Anticancer Drug Screen. Data for the mec2-1 strain (AID 157); details: S. cerevisiae mec2-1 strain, at 50.0 µM, stronger effect = higher value
Outline: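 Cells of the genetically defined mec2-1 yeast strain are incubated with test compound. Inhibition of growth is calculated against vehicle-treated controls.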

[3] = NCI Yeast Anticancer Drug Screen. Data for the sgs1 mgt1 strain (AID 161);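 note: 0% = growth of cultures given vehicle only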; details: S. cerevisiae sgs1 mgt1 strain, at 50.0 µM, stronger effect = higher value
Outline: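 Genetically altered yeast, compound exposure, growth inhibition relative to vehicle.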

[4] = NCI Yeast Anticancer Drug Screen. Data for the cln2 rad14 strain (AID 165);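 note: 0% = growth equal to vehicle treated cultures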; details: S. cerevisiae cln2 rad14 strain, at 50.0 µM, stronger effect = higher value
Outline: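 The screen exposed genetically defined yeast (cln2 rad14) to test compounds and scored growth inhibition relative to vehicle-treated controls.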

[5] = NCI Yeast Anticancer Drug Screen. Data for the bub3 strain (AID 167); details: S. cerevisiae bub3 mutant strain, at 50.0 µM, stronger effect = higher value
Outline: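 Steps: expose the mutant yeast strain to compound; grow alongside vehicle-treated cultures; measure growth; express inhibition against the vehicle cultures.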

[6] = NCI Yeast Anticancer Drug Screen. Data for the mlh1 rad18 strain (AID 175); details: S. cerevisiae mlh1 rad18 strain growth inhibition; at 50.0 µM; stronger effect = higher value
Outline: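 Compound-treated yeast growth, normalised to vehicle controls. Strain bears defined DNA repair mutations.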

Row | SMILES | growth inhibition [1] | growth inhibition [2] | growth inhibition [3] | growth inhibition [4] | growth inhibition [5] | growth inhibition [6]
1 | CCCCN(CCCC)CCCN | 13.2% (inactive) and 9.35% (inactive) | -1.45% (inactive) and -6.9% (inactive) | -18.9% (inactive) and -5.35% (inactive) | -11.6% (inactive) and 9.8% (inactive) | 6.5% (inactive) and -3.15% (inactive) | -9% (inactive) and 11.7% (inactive)
2 | Cn1c(=O)c(Br)cn(C2OC(CO)C3OC32)c1=O (stereo unspecified) | -6.35% (inactive) and -9.05% (inactive) | -0.8% (inactive) and -4.2% (inactive) | 18.1% (inactive) and 4.9% (inactive) | -19.4% (inactive) and -15.4% (inactive) | 25.4% (inactive) and -4.1% (inactive) | 4.15% (inactive) and -0.65% (inactive)
3 | CCCCNC(=S)NCCCC | -6.45% (inactive) and -1.4% (inactive) | 9.9% (inactive) and 8% (inactive) | -11% (inactive) and 19.2% (inactive) | -32% (inactive) and -17.5% (inactive) | 1.15% (inactive) and -4.35% (inactive) | -2.4% (inactive) and 17.3% (inactive)
4 | COc1ccc(C(O)C(NCCO)c2ccc(OC)cc2)cc1 (stereo unspecified) | 8.85% (inactive) and -3.55% (inactive) | 12.8% (inactive) and -7.35% (inactive) | 42.7% (inactive) and -3.7% (inactive) | -37.6% (inactive) and -16.8% (inactive) | -2.25% (inactive) and 0.05% (inactive) | 15.7% (inactive) and -28.1% (inactive)
5 | O=C(O)c1cc([N+](=O)[O-])c2c(c1)P(=O)(O)c1cc(C(=O)O)cc([N+](=O)[O-])c1O2 | 19.9% (inactive) and 10.8% (inactive) | -1.35% (inactive) and 3.05% (inactive) | 7.65% (inactive) and 4.55% (inactive) | 5.9% (inactive) and 4.05% (inactive) | -0.6% (inactive) and -2.1% (inactive) | 13.7% (inactive) and 7.85% (inactive)
6 | NC(=O)N/N=C/C=C/c1ccccc1 | 18.4% (inactive) and -1.3% (inactive) | 12.7% (inactive) and 3.1% (inactive) | 6.85% (inactive) and -6.75% (inactive) | 7.55% (inactive) and -20.4% (inactive) | -0.4% (inactive) and -14.1% (inactive) | 5.05% (inactive) and 6.95% (inactive)
7 | OC1Cc2ccccc2CC1O (stereo unspecified) | -20.1% (inactive) and -35.1% (inactive) | -41.4% (inactive) and -39.9% (inactive) | -36.5% (inactive) and -12.3% (inactive) | -19.6% (inactive) and -1.5% (inactive) | -26.1% (inactive) and -8.8% (inactive) | -5.8% (inactive) and -14.7% (inactive)
8 | COc1nc2c(c(=O)n1C)NC(C(O)C(O)CO)C=N2 (stereo unspecified) | -34.7% (inactive) and -26.7% (inactive) | -20.6% (inactive) and -33.5% (inactive) | -23.8% (inactive) and -25.8% (inactive) | -5.05% (inactive) and 8.25% (inactive) | -14.8% (inactive) and -15.7% (inactive) | -23.4% (inactive) and -17.4% (inactive)
9 | O=C(CCCC(=O)NO)NO | 5.4% (inactive) and 2.75% (inactive) | -2.25% (inactive) and 0.6% (inactive) | -1.3% (inactive) and -6.9% (inactive) | -8.15% (inactive) and -26.6% (inactive) | -5.05% (inactive) and -22.9% (inactive) | 2.65% (inactive) and -37.4% (inactive)
10 | C=C1C(=O)OC2C1CCC(C)C1CCC(=O)OC12C (stereo unspecified) | 50.9% (inactive) and -7.2% (inactive) | 58.8% (inactive) and -1.4% (inactive) | 43.1% (inactive) and 17.2% (inactive) | 35% (inactive) and 18.6% (inactive) | 64% (inactive) and 13.6% (inactive) | 54.5% (inactive) and 3.8% (inactive)
11 | O=C1CCOC2=C1COC2=O | -30.7% (inactive) and 9.5% (inactive) | -6.05% (inactive) and 17.6% (inactive) | -2.4% (inactive) and -0.6% (inactive) | -25.6% (inactive) and 12.3% (inactive) | -7.95% (inactive) and 19.6% (inactive) | -1.2% (inactive) and 16.6% (inactive)
12 | O=C(O)CSc1ccccc1C(=O)O | -1.35% (inactive) and -7.9% (inactive) | -11.9% (inactive) and -40.9% (inactive) | 1.6% (inactive) and -35.4% (inactive) | -27.9% (inactive) and 22.3% (inactive) | 6.15% (inactive) and -33.8% (inactive) | -17.9% (inactive) and -4.25% (inactive)
13 | Nc1cccc2cc(S(=O)(=O)O)ccc12 | 10.6% (inactive) and -6.9% (inactive) | 22.9% (inactive) and -9.85% (inactive) | -24.9% (inactive) and -1.25% (inactive) | -2.75% (inactive) and -50.2% (inactive) | -1.65% (inactive) and -11.9% (inactive) | -5.5% (inactive) and -35.7% (inactive)
14 | Cc1cc(N(C)C)nc(N(C)C)n1 | -4.75% (inactive) and -1.7% (inactive) | -4.7% (inactive) and -14.8% (inactive) | -1.5% (inactive) and -5.25% (inactive) | -0.9% (inactive) and -33.3% (inactive) | 10.9% (inactive) and -7.15% (inactive) | 8.25% (inactive) and -10.1% (inactive)
15 | Nc1cc(S(=O)(=O)O)ccc1Cl | 2.8% (inactive) and 1% (inactive) | -15.7% (inactive) and -2.75% (inactive) | 11.2% (inactive) and -20.6% (inactive) | 10.1% (inactive) and -43.9% (inactive) | 6.95% (inactive) and 14.1% (inactive) | 3.95% (inactive) and -13.1% (inactive)
16 | CC(C)C(=O)/C=C/c1ccccc1 | 11.1% (inactive) and 21.2% (inactive) | -2.4% (inactive) and -2.75% (inactive) | 10% (inactive) and -5.25% (inactive) | 18.2% (inactive) and -12.6% (inactive) | 7.7% (inactive) and -3.95% (inactive) | 17.8% (inactive) and 8% (inactive)
17 | Cc1cn(C2CC(CCCO)C(CO)O2)c(=O)[nH]c1=O (stereo unspecified) | -6.5% (inactive) and -9.9% (inactive) | -7% (inactive) and -5.25% (inactive) | 6.7% (inactive) and 2.7% (inactive) | -2.8% (inactive) and 16.1% (inactive) | 2.3% (inactive) and 0.3% (inactive) | 5.35% (inactive) and 0.6% (inactive)
18 | COc1ccc(-c2nc(SC3OC(COC(C)=O)C(OC(C)=O)C(OC(C)=O)C3OC(C)=O)n(C3OC(COC(C)=O)C(OC(C)=O)C(OC(C)=O)C3OC(C)=O)c(=O)c2C#N)cc1 (stereo unspecified) | 11.2% (inactive) and -3.9% (inactive) | 8.85% (inactive) and -1% (inactive) | 22.4% (inactive) and 18.1% (inactive) | -6.15% (inactive) and -19.5% (inactive) | 3.35% (inactive) and 14.9% (inactive) | -12.7% (inactive) and -3.55% (inactive)
19 | COc1ccc2c(c1OC)C(=O)N1C2=Cc2c(cc3c(c2OC)OCO3)CC1N(C)C (stereo unspecified) | 16.7% (inactive) and 30.1% (inactive) | -26.1% (inactive) and 33.8% (inactive) | 39.9% (inactive) and 57.1% (inactive) | 12.3% (inactive) and 13% (inactive) | -11.8% (inactive) and 17.6% (inactive) | 12.7% (inactive) and 41.2% (inactive)
20 | C1=C(c2cccc3ccccc23)CCCC1 | -2.85% (inactive) and 18.2% (inactive) | 7.45% (inactive) and -4.1% (inactive) | -12.4% (inactive) and -5.1% (inactive) | -0.1% (inactive) and 8.1% (inactive) | 2.65% (inactive) and 11.7% (inactive) | 6.9% (inactive) and -9.2% (inactive)
21 | CCOC1(C)OC2OC(COC(c3ccccc3)(c3ccccc3)c3ccccc3)C(O)C(O)C2O1 (stereo unspecified) | 63% (inactive) and 48.6% (inactive) | 28.9% (inactive) and 6.85% (inactive) | 95.2% (active) and 54.7% (inactive) | 24.9% (inactive) and 28.4% (inactive) | 76.2% (active) and 27.6% (inactive) | 50.9% (inactive) and 50% (inactive)
